Experimental data from ChEMBL document CHEMBL5308504, “Tm Shift (DSF) assay results for EUbOPEN Chemogenomics Library” (2023).
Values joined by “and” are separate entries in the source; they are usually repeats but may differ in a detail not shown here. Equal values may be shown once.

How the values were obtained:
Conditions in all cases: Compound concentration 20.0 uM, Protein concentration 2.0 uM, Result type QC Liability
[1] = target: Tyrosine-protein kinase ABL1 (Homo sapiens) (UniProt P00519)
Sequence of Tyrosine-protein kinase ABL1 (Homo sapiens) (P00519 whole entry): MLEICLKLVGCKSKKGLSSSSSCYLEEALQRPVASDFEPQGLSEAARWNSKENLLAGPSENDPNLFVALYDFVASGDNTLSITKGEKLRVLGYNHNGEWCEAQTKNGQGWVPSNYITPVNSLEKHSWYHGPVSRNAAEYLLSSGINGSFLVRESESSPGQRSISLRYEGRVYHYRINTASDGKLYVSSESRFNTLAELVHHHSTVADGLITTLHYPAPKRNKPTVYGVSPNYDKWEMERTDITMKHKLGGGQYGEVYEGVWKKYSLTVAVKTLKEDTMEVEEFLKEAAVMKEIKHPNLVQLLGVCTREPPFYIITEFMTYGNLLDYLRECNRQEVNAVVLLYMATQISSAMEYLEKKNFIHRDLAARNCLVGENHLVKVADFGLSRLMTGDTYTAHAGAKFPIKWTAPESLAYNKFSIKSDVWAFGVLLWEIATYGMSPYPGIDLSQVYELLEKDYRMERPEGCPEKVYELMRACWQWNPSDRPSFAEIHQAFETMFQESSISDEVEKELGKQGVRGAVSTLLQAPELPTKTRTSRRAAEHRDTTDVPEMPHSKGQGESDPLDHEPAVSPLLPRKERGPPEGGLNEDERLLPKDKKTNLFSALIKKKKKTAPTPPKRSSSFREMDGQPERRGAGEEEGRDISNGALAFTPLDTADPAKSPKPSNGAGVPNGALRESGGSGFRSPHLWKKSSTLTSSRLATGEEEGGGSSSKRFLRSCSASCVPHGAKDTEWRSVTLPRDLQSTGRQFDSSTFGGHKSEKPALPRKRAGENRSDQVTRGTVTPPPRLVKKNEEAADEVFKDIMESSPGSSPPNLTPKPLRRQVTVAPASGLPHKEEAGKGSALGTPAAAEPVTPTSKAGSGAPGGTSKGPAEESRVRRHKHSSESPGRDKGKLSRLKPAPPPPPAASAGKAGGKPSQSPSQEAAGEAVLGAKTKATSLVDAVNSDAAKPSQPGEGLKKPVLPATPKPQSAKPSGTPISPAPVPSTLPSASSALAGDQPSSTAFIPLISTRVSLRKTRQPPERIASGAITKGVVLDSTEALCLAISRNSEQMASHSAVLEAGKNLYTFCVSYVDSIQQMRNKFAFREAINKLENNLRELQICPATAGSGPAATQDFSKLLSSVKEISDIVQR

[2] = target: Cyclin-dependent kinase 2 (Homo sapiens) (UniProt P24941)
[3] = target: Casein kinase I isoform delta (Homo sapiens) (UniProt P48730)
Sequence of Casein kinase I isoform delta (Homo sapiens) (P48730 whole entry, looked up, canonical isoform): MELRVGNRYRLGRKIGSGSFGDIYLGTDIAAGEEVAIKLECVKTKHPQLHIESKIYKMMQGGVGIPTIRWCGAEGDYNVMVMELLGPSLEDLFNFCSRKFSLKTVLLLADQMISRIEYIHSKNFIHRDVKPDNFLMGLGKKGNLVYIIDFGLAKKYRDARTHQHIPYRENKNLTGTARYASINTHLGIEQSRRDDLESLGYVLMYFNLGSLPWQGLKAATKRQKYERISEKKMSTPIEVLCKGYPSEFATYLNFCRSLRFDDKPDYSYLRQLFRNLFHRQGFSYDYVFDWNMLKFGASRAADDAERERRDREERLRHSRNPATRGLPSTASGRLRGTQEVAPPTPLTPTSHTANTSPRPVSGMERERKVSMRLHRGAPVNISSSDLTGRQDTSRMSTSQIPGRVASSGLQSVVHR

[4] = target: Glycogen synthase kinase-3 beta (Homo sapiens) (UniProt P49841)
Sequence of Glycogen synthase kinase-3 beta (Homo sapiens) (P49841 whole entry, looked up): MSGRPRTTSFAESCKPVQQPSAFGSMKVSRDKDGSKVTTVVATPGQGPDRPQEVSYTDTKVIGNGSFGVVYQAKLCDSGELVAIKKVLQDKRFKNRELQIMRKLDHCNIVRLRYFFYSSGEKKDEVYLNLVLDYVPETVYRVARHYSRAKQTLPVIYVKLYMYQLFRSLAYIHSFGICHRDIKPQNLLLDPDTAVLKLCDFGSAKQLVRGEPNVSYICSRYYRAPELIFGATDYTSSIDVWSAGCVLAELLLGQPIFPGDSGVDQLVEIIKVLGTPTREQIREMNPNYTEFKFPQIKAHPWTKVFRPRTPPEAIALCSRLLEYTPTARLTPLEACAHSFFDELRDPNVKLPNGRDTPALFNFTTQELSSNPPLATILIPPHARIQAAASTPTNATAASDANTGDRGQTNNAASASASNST

[5] = target: Mitogen-activated protein kinase 1 (Homo sapiens) (UniProt P28482)
Sequence of Mitogen-activated protein kinase 1 (Homo sapiens) (P28482 whole entry): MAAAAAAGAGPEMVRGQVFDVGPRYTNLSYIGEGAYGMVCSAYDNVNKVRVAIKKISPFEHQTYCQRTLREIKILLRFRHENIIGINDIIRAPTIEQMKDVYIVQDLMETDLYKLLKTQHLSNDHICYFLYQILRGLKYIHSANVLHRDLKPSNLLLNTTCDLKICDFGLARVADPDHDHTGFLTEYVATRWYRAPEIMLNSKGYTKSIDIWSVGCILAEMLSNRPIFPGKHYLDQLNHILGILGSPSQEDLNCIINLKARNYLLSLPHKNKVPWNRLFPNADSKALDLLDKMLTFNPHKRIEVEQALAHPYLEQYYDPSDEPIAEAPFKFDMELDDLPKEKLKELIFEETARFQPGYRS

[6] = target: T1, Aurora kinase A (Homo sapiens) (UniProt O14965)
T1 sequence (whole entry): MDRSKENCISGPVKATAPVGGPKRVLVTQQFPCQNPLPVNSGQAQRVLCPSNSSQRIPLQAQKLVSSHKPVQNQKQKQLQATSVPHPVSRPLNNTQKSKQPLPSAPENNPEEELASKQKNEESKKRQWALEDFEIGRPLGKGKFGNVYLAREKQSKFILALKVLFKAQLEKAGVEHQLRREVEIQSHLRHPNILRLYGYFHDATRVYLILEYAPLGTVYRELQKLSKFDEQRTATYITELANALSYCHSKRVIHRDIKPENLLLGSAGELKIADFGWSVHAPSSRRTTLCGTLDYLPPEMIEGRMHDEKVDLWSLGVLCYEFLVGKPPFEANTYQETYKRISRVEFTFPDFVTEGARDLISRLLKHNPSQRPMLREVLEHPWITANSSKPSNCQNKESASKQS

SMILES	ΔTm [1]	ΔTm [2]	ΔTm [3]	ΔTm [4]	ΔTm [5]	ΔTm [6]
CC(C)C(=O)N1CCC(c2cn(C)c3ncc(NC(=O)c4cccc(C#N)c4)c(C(F)(F)F)c23)CC1	-0.05 °C	0.71 °C	0.74 °C	-0.4 °C	0.36 °C	-0.71 °C
Cc1cn([C@H](C)CC#N)c(=O)c2cc(Cn3nc(C(F)F)cc3Cl)nn12	0.14 °C	-0.62 °C	-0.16 °C	-0.46 °C	0.16 °C	-1.16 °C
O=C(O)CCCCN(CCc1cc(F)ccc1OCc1ccc(-c2ccc(C(F)(F)F)cc2)cc1)Cc1ccc(C(=O)O)cc1	0.64 °C	-0.19 °C	0.21 °C	-1.11 °C	-0.69 °C	0.32 °C
Cc1ccc(NC(=O)c2ccc3c(c2)OCCO3)cc1NC(=O)c1ccc2nc(OCCN3CCCC3)ccc2c1	2.56 °C	1.06 °C	1.91 °C	0.36 °C	0.33 °C	-0.43 °C
CNC(=O)c1c[nH]c2ccc(Nc3nccc(-c4ccccn4)n3)cc12	2 °C	1.28 °C	0.6 °C	2.67 °C	0.16 °C	1.47 °C
CC#CC(=O)N1CCN(c2nc(-c3ccc(Oc4ccccc4)cc3)c(C(N)=O)s2)CC1	-0.27 °C	-1.44 °C	-8 °C	-2.57 °C	-9.83 °C	-1.3 °C
Oc1c(-c2cccnc2)cnn1-c1ccccn1	-0.25 °C	0.31 °C	0.78 °C	-0.42 °C	0.36 °C	-0.05 °C
COc1ccc(S(=O)(=O)N2CCOCC2)cc1Nc1ccc2c(n1)N(C1CCOCC1)[C@H](C)C(=O)N2C	-0.18 °C	0.41 °C	-0.08 °C	-0.48 °C	-0.88 °C	0.03 °C
COc1ccc(S(=O)(=O)N2CCOCC2)cc1Nc1ccc2c(n1)N(C1CCN(C)CC1)[C@H](C)C(=O)N2C	-0.01 °C	0.43 °C	0.44 °C	0.08 °C	0.18 °C	0 °C
COc1cc(-c2cncc(-c3ccc(N4CCN(C(C)C)CC4)cc3)c2C)cc(F)c1C(=O)N1CCCC1	0.7 °C	0.41 °C	0.26 °C	-0.59 °C	0.53 °C	-0.62 °C
CNc1[nH]c(Nc2ccc(C(=O)N3CCOCC3)cc2OC)nc2ncc(Cl)c1-2	0.1 °C	-0.26 °C	4.5 °C	-1.11 °C	0.86 °C	1 °C
Cc1cc(OC2CCS(=O)(=O)CC2)cc(C)c1-c1cccc(COc2ccc(C(=O)O)c(F)c2)c1	0.14 °C	-1.08 °C	0.23 °C	-0.54 °C	0.7 °C	-1.19 °C
CC(C)NC(=O)[C@H]1CCC[C@H]1Nc1nc(Nc2ccc(CN(C)C)cc2)ncc1Br	6.63 °C	1.87 °C	0.87 °C	0.23 °C	1.81 °C	14.5 °C
Cn1nccc1-c1ccc(Sc2cccc(C3(C(N)=O)CCOCC3)c2)cc1	-0.11 °C	0.88 °C	-0.02 °C	-1.17 °C	0.22 °C	0.6 °C
COc1cc(-c2cc3ncccc3c(OC[C@H]3CNC(=O)C3)n2)cc(OC)c1OC1CCOCC1	1.45 °C	-0.03 °C	2.63 °C	-0.87 °C	0.16 °C	5.56 °C
N#CN1CC[C@@H](C(=O)Nc2nc3c(s2)CN(C(=O)CN=[N+]=[N-])CC3)C1	0.86 °C	0.33 °C	0.49 °C	-0.33 °C	0.62 °C	-0.54 °C
O=C(O)Cc1ccc(CCNS(=O)(=O)c2ccc(Cl)cc2)cc1	0.25 °C	0.43 °C	0.01 °C	0.95 °C	-0.52 °C	-0.24 °C
Nc1ncnc2[nH]c(-c3ccccc3)nc12	3.48 °C	0.92 °C	0.73 °C	1.04 °C	0.38 °C	0.6 °C
CC(=O)Nc1nc(C)c(S(=O)(=O)Nc2ccc(C(O)(C(F)(F)F)C(F)(F)F)cc2)s1	0.65 °C	0.74 °C	0.36 °C	0.5 °C	0.18 °C	1.27 °C
CNCc1ccc(-c2cc(-c3nc(-c4ccc(S(=O)(=O)C(C)C)cc4)cnc3N)on2)cc1	4.85 °C	-0.24 °C	-0.18 °C	9.94 °C	-0.07 °C	2.41 °C
O=C1CN(c2ccccc2F)C(NCCN2CCOCC2)=C1c1nc2cc(Br)ccc2c(=O)[nH]1	0.38 °C	0.68 °C	0.32 °C	0.31 °C	0.23 °C	0.17 °C
NC(=O)c1sc2nc(N3CCC(NC[C@H](O)c4ccccn4)CC3)cc(C(F)(F)F)c2c1N	1.22 °C	1 °C	1.86 °C	0.72 °C	0.39 °C	1.06 °C
CN(C(=O)c1cnn2cccnc12)c1cc2c(cc1N1CCOCC1)C(=O)N(C[C@@H](F)C(C)(C)O)C2	0.37 °C	-0.41 °C	-0.06 °C	-0.42 °C	0.49 °C	-0.66 °C
CCCCCCC(Sc1nc(Cl)cc(NCc2ccc(-c3ccccc3)cc2)n1)C(=O)O (stereo not given)	-0.03 °C	-0.83 °C	0 °C	0 °C	0 °C	-1.22 °C
Cc1cc([N+](=O)[O-])c(NS(=O)(=O)c2cccc(C(=O)O)c2)cc1-c1cccnc1	0.08 °C	0.85 °C	0.28 °C	0.02 °C	0.58 °C	0.29 °C

SMILES	ΔTm [1]	ΔTm [2]	ΔTm [3]	ΔTm [4]	ΔTm [5]	ΔTm [6]
CC(=O)c1ccc2c(c1)/C(=C(/Nc1cccc(C#N)c1)c1ccc3c(c1)OCCO3)C(=O)N2	6.24 °C	5.79 °C	1.02 °C	12 °C	0.75 °C	4.32 °C
O=C(O)c1cccc(C2=C(c3cc(Cl)ccc3OCc3ccc(F)cc3F)CCC2)n1	-0.85 °C	-1.05 °C	-0.59 °C	0 °C	-0.17 °C	-0.7 °C
CCOC(=O)C1Cc2ccccc2CN1C(=O)c1ccc(SC)s1 (stereo not given)	0.02 °C	0.34 °C	0.34 °C	-1.03 °C	0 °C	-1.2 °C
CCNC(=O)c1ccc2c(c1)NC(=O)/C2=C(\Nc1ccc(CN(C)C)cc1)c1ccccc1	3.61 °C and 1.55 °C	0.83 °C and 0.42 °C	0.37 °C and -0.02 °C	0.19 °C and -0.61 °C	0.2 °C and 0.17 °C	1.4 °C and 0 °C
C[C@@H](COCCC(=O)N1CCN(c2ncc(C(F)(F)F)cn2)CC1)Nc1cn[nH]c(=O)c1C(F)(F)F	0.32 °C	0.9 °C	-0.05 °C	-0.82 °C	0.42 °C	-0.45 °C
CCn1ccc(Nc2ncc3c(n2)-c2c(nn(C)c2-c2ccc(-c4cnn(C)c4)cc2Cl)CC3)n1	3.73 °C	5.04 °C	2.25 °C	5.78 °C	0.81 °C	6.95 °C
CC[C@H](CC(=O)O)n1c(=O)c2ncccc2n(Cc2cn(C)c3cc(C)cc(C)c23)c1=O	-0.39 °C and 0.26 °C	0.68 °C and 0.96 °C	0.28 °C and -0.08 °C	-0.11 °C and -0.78 °C	0.08 °C and 0.23 °C	-0.13 °C and 0.01 °C
COc1ccc2c(O[C@@H]3C[C@H]4C(=O)N[C@]5(C(=O)NS(=O)(=O)C6(C)CC6)CC5/C=C\CCCCC[C@H](NC(=O)c5ccn(C)n5)C(=O)N4C3)cc(OC(C)C)nc2c1C (stereo not given in full)	-0.32 °C	-0.49 °C	-1.66 °C	-4.13 °C	-0.6 °C	-0.12 °C
COc1cc(-c2nn([C@H]3CC[C@H](N4CCN(C(C)=O)CC4)CC3)c3ncnc(N)c23)ccc1NC(=O)c1cc2ccccc2n1C	14.2 °C	1.13 °C	21 °C	0 °C	3.54 °C	8.28 °C
NC(=O)c1ccccc1Nc1nc(-c2ccc(N3CCOCC3)cc2)cc2ncccc12	7.91 °C	1.53 °C	3.01 °C	2.43 °C	0.67 °C	10.1 °C
CN[C@@H](C)C(=O)N[C@H](C(=O)N1CCC[C@H]1c1nc(C(=O)c2ccc(F)cc2)cs1)C1CCCCC1	0.09 °C	0.27 °C	0.62 °C	-1.01 °C	0.23 °C	-1.15 °C
O=c1cc(C2CCNCC2)n2nc3cccc(Cl)c3c2[nH]1	0.46 °C	-0.11 °C	0.7 °C	0.46 °C	0 °C	-0.12 °C
COc1cc2nc([C@@H]3CCCS(=O)(=O)C3)n(C)c2cc1NC(=O)c1cccc(C(C)(F)F)n1	0.81 °C	0.09 °C	0.86 °C	-1.39 °C	0.05 °C	1.82 °C
Cc1cccc(-c2[nH]c(CNc3ccccc3F)nc2-c2ccc3ncnn3c2)n1	3.23 °C	0.92 °C	1.1 °C	-0.02 °C	0.92 °C	0.8 °C
COc1cc(-c2cc([C@H](O)C3CC3)n3ncnc(N)c23)ccc1CO	9.08 °C	0.4 °C	4.52 °C	0.91 °C	0.82 °C	1.06 °C
COc1cc(F)ccc1-c1ncnc(Nc2cccc(C[S@](C)(=N)=O)c2)n1	2.58 °C	3.09 °C	0.27 °C	10.1 °C	0.36 °C	3.39 °C
NC1(c2ccc(-c3nc4c(O)ccnn4c3-c3ccccc3)cc2)CCC1	0.22 °C	-0.34 °C	0.07 °C	-0.72 °C	0.46 °C	0.43 °C
Cc1c(-c2c(F)cc(C(N)=O)c3[nH]c4c(c23)CC[C@H](C(C)(C)O)C4)cccc1-n1c(=O)c2cccc(F)c2n(C)c1=O	3.83 °C	0.48 °C	0.11 °C	0.79 °C	-0.33 °C	10.9 °C
O=S(=O)(Nc1ccc(C(O)(C(F)(F)F)C(F)(F)F)cc1)c1cccs1	0.41 °C	0.73 °C	0.38 °C	-0.54 °C	1.04 °C	0.57 °C
COc1c(-c2cn(C3CCC(=O)NC3=O)nn2)csc1C(=O)N1CCCC1 (stereo not given)	0.22 °C	0.04 °C	0 °C	-0.65 °C	0.26 °C	-1.14 °C
Cc1[nH]c2c(N3CCCCC3)c(-c3ccccc3)nn2c(=O)c1-c1ccc(O)cc1	0.05 °C	0.91 °C	1.23 °C	-0.79 °C	0.43 °C	-0.38 °C
CC(C)NC(=O)[C@H]1CCC[C@H]1Nc1nc(Nc2ccc(C(=O)N(C)C3CCN(C)CC3)cc2)ncc1Cl	10.3 °C and 6.45 °C	1.23 °C and 1.13 °C	0.47 °C and 0.12 °C	0.76 °C and -0.38 °C	0.47 °C and 0.79 °C	15.7 °C and 14.3 °C
Cc1ncsc1-c1ccc(CNC(=O)[C@@H]2C[C@H](O)CN2C(=O)[C@@H](NC(=O)C2(F)CC2)C(C)(C)C)c(OCCOc2ccc(CN3CCN(c4cc(-c5ccccc5O)nnc4N)CC3)cc2)c1 (relative stereo)	0.51 °C	2.76 °C	6.03 °C	0.29 °C	0.5 °C	3.42 °C
CN1CC(=O)N(C)c2cnc(Nc3ccc(NC(=O)Nc4cccc(C(=O)O)c4)cc3)nc21	0.56 °C	-0.17 °C	0.58 °C	1.43 °C	0.43 °C	2 °C
CSc1nc2c(c(=O)n(C)c(=O)n2C)n1C	0.1 °C	0.27 °C	0.33 °C	-0.85 °C	0.33 °C	-0.13 °C
